Bioassay records from PubChem BioAssay.
M1 antagonist: M1 muscarinic receptor (rat) antagonism; P08482; CHO-M1 cells, Fluo-4 calcium, ACh EC80 antagonist mode; hits give low values; B-score at 10 µM; 64,000 tested, 3.4% active;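 active = calcium fluorescence response, raw or row-and-column corrected B-score, differing from the plate sample mean either way at a set confidence level, mostly lower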
M1 ag: M1 muscarinic receptor agonism; CHO-M1 cells, Fluo-4 calcium fluorescence, agonist mode; hits give high values; B-score at 10 µM; 64,000 tested, 3% active;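 active = fluorescence rise, raw or as B-score row- and column-corrected plate score, outside the 99.7% band of its plate's samples, either direction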
Cav32 inh: human Cav3.2 channel inhibition, primary screen; AID 449739; Cav3.2-expressing cells, Fluo-4 calcium fluorescence FDSS; hits give low values; 100,000 tested, 4% active; B-score at 10 µM;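 active = single-dose well whose peak fluorescence ratio is a statistical outlier from its plate by either plate-standardised score or position-corrected B-score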
Target sequence (O95180 whole entry, looked up): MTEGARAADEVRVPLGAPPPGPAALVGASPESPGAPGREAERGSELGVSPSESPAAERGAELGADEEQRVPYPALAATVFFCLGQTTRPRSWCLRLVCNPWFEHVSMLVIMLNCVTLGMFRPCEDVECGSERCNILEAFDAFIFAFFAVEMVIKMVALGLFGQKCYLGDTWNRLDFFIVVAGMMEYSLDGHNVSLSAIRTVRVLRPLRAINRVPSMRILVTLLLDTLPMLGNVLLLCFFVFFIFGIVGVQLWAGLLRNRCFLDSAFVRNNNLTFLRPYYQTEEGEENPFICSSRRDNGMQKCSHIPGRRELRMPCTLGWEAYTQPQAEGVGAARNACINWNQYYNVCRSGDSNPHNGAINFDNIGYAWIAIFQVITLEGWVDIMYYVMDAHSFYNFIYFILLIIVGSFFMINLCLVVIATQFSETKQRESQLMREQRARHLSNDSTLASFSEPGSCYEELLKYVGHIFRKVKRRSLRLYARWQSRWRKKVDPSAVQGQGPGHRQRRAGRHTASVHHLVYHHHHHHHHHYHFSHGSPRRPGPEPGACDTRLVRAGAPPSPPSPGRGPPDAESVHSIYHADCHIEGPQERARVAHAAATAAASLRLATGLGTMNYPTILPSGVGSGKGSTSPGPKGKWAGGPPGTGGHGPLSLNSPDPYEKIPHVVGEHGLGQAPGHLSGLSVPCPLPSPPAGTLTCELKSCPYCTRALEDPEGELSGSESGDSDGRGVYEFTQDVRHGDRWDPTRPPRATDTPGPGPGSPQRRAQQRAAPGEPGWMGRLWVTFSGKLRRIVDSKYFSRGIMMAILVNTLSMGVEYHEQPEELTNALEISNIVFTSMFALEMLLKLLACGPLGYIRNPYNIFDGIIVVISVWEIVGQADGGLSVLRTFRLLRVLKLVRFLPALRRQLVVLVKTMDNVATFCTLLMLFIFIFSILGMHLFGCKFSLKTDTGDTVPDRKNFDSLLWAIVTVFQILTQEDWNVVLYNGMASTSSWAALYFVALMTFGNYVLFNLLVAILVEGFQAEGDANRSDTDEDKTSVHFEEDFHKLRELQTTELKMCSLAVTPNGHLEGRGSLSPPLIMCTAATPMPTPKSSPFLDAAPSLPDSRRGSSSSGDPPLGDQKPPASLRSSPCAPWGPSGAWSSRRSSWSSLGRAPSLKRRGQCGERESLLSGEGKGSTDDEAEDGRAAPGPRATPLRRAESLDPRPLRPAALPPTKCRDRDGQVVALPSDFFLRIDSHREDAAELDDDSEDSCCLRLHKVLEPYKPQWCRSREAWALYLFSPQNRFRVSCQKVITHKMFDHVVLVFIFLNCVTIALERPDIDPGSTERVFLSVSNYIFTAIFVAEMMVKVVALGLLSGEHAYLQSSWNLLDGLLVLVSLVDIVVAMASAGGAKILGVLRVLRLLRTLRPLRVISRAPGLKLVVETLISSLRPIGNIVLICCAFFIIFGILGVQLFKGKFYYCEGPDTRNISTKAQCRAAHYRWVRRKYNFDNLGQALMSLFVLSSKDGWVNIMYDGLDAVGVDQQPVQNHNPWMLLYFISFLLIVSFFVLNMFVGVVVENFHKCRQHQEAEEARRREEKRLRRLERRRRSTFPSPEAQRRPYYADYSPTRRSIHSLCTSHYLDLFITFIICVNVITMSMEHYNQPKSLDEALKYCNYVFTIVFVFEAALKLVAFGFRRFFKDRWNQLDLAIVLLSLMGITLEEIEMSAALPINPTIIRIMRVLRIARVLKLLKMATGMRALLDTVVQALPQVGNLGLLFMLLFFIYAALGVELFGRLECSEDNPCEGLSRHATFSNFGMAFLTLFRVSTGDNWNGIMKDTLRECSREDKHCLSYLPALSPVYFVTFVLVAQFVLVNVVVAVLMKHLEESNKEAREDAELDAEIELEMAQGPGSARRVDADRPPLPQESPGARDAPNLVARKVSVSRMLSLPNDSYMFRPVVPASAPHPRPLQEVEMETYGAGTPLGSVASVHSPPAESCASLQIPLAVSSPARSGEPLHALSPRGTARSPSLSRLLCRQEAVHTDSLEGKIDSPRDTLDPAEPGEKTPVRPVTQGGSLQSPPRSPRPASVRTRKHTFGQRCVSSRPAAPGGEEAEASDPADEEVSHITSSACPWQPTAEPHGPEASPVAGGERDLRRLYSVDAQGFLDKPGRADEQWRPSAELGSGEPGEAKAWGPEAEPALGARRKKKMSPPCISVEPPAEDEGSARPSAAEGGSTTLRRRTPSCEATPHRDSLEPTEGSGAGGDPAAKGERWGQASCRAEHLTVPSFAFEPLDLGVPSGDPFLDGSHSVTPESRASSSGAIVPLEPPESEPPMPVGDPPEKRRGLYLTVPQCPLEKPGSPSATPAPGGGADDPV
PLAP act: human PLAP activation; P05187; purified PLAP enzyme, luminescent substrate read-out; hits give high values; activation fold at 20 µM; 96,000 tested, 1.2% active; AID 696; in the data active = activation fold above about 2
Starred values were filed as active, the others as inactive; · = no result shown. Hits are enriched below; roughly 7.6% of the tested compounds scored in any of these assays.

SMILES | M1 antagonist | M1 ag | Cav32 inh | PLAP act
O=C1c2ccccc2C(Nc2ccc(F)c(Cl)c2)N1Cc1ccco1 (centres undefined) | -0.58 | -0.59 | -6* | 0.9
c1cn2c(NC3CCCC3)c(-c3ccc(N4CCOCC4)cc3)nc2cn1 | -0.028 | 1.5 | -0.58 | 1.4
Cc1ccc(-n2c(CSc3nc(C)cc(C)n3)nnc2SCC(=O)N2CCCC2)cc1 | 0.074 | 0.17 | -0.037 | 1.4
CCC12CN(S(=O)(=O)c3ccc(C)cc3)CC(CC)(CN(S(=O)(=O)c3ccc(C)cc3)C1)C2=O | · | · | -2.7 | 1.3
Cc1[nH]c2ccccc2c1SCCNC(=O)c1ccc(Br)o1 | -0.56 | 0.53 | -4.1* | ·
Cc1ccc(NC(=S)NNC(=O)c2c([N+](=O)[O-])c(C)nn2C)cc1 | · | · | -0.33 | 2.5*
COc1cccc(OC)c1OCCN(C)C | · | · | -0.12 | 1
Cc1cc2ncn(-c3ncnc4sc5c(c34)CCCC5)c2cc1C | · | · | -5.7* | 1.5
Clc1ccc(Cn2nnc(-c3ccccc3)n2)cc1 | · | · | -1.3 | ·
Cc1cc(Nc2ccccc2)n(-c2ccc(Br)cc2)n1 | · | · | -7.2* | 0.4
CC1(C)C(=O)OC(c2cccs2)C(C)(C)C1=O (centres undefined) | 0.1 | -0.98 | -0.85 | 1.1
COc1ccc(OC)c2c(C)cc(N3CCN(C(=O)c4ccc(Cl)cc4)CC3)nc12 | · | · | -1.9 | 0.9
CCCc1nnc(NC(=O)CCC(=O)Nc2ccc(F)cc2)s1 | 0.92 | -0.18 | -0.054 | 1
COn1c(-c2ccccc2)nc2ccc(Cl)cc21 | · | · | · | 0.9
C=CCc1ccc(OCC(O)CN2CCCCC2)c(OC)c1 (centres undefined) | 0.57 | 0.8 | -2.2 | 0.8
Cc1ccc(CSCCNC(=O)c2ccc(Cl)c(S(=O)(=O)N3CCOCC3)c2)cc1 | · | · | -7.4* | 1.7
Cc1ccc(C2CN(C)C3(C(=O)Nc4ccccc43)C23COc2ccccc2C3=O)cc1 (centres undefined) | · | · | · | 1.5
Cc1ccc(S(=O)(=O)NCc2ccncc2)cc1 | -0.72 | -1.2 | 1.3 | 0.8
CCCC(=O)Nc1cc(C)c2c(=O)oc3ccccc3c2n1 | -0.31 | 0.16 | -3.9* | ·
CCC(C)[C@H](N)c1nnc(SCC(=O)Nc2cccc(Cl)c2)o1 (some centres undefined) | -0.25 | 0.59 | 0.74 | 2.5*
O=C(CSc1n[nH]c(-c2cccs2)n1)N1CCCc2ccccc21 | · | · | -0.0081 | 1.1
Nc1c(Br)cc(Br)c(N2CCCC2=O)c1Br | · | · | 0.57 | 1
O=C(Nc1nnc(-c2ccc3c(c2)CCCC3)o1)C1COc2ccccc2O1 (centres undefined) | 0.53 | 0.16 | -4.9* | 1.4
Cc1ccc(C2=NC(C)(C)N=C2SCC(=O)Nc2ccc(Cl)cc2)cc1 | · | · | -4.7* | 1.6
O=C(CCc1ccccc1)n1nc(-c2ccco2)nc1SCc1ccccc1 | · | · | · | 0.8
SMILES | M1 antagonist | M1 ag | Cav32 inh | PLAP act
CCC(C)(C(=O)NC1CCCC1)N(Cc1ccco1)C(=O)c1ccc2c(c1)OCO2 (centres undefined) | -0.87 | 0.026 | -3.6* | 1.1
CCCCC(NC(=O)c1ccccc1)C(=O)OCC(=O)N1c2ccccc2Sc2ccccc21 (centres undefined) | · | · | -7.2* | 1.4
C/C(=N\NC(=O)C1CCCN(S(=O)(=O)c2ccccc2)C1)c1ccccn1 (centres undefined) | · | · | 2.9 | 2*
COCCN(C(=O)CSc1nnc(Nc2ccccc2F)s1)c1c(N)n(Cc2ccccc2)c(=O)[nH]c1=O | · | · | 0.25 | 2.2*
CCOC(=O)c1[nH]c2ccc(OC)cc2c1NC(=O)C(C)N1CCSCC1 (centres undefined) | · | · | -2.1 | 1.6
c1cncc(-c2nc(-c3ccco3)cs2)c1 | -0.013 | 0.14 | -0.18 | 1.6
Oc1ccc(-c2nc(=S)[nH][nH]2)cc1 | · | · | 1.3 | ·
Cc1nc2ccccc2n1CC(=O)OCC(=O)NCCc1ccccc1 | · | · | 0.64 | 1
Cc1ccc(Cn2nc(C)c(NC(=O)c3cc(-c4ccc5c(c4)OCO5)on3)c2C)cc1 | -0.78 | -0.42 | -5.3* | 1.1
Cc1ccc(OCC(O)Cn2c(=N)n(Cc3ccccc3)c3ccccc32)cc1 (centres undefined) | · | · | -5.3* | 1.5
COCCOc1ccc(C(F)(F)F)cc1Nc1nc2ccccc2o1 | 0.045 | 0.57 | -1.4 | 1.1
C/C(=N/OCC(=O)Nc1ccc(C)cc1C)c1cccs1 | · | · | -1.2 | 0.8
CC(=O)OCc1c(C(F)(F)F)nn(C)c1SCc1ccc(Cl)cc1 | · | · | -1.3 | 0.8
c1ccc(-c2nnc(SCc3nc4ccccc4[nH]3)n2Cc2ccco2)nc1 | -0.16 | -0.3 | 0.013 | 2.6*
O=C(C1=C[C@@H](C2CCCCC2)C[C@@H](OCCCCO)O1)N1CCOCC1 | · | · | 1.9 | ·
CCOC(=O)c1c(-c2ccc(C)o2)csc1NC(=O)CSc1nnc(C)s1 | -0.12 | 0.41 | -6.2* | 1.5
COc1cc(C(=O)Oc2ccccc2/C=N/NC(=O)c2ccc(Cl)cc2Cl)cc(OC)c1OC | · | · | -3.7 | 2.3*
Cc1cc(C(=O)N[C@@H](c2ccccc2)[C@]2(C)C[C@H]2[C@@H](C)C(=O)Nc2ccc3ccccc3c2)no1 | · | · | -4.6* | ·
